Source: PubChem BioAssay
Shown are actives, neighbours in structure and some others; about 19% of the full set was active somewhere.
HT1080 IDH1KD tx: qHTS for induction of synthetic lethality in tumor cells producing 2HG: qHTS for the HT-1080-IDH1KD cell line; AID 686971, 2013; HT-1080 IDH1 knockdown viability, ATP luminescence, 48 h; Potency, µM (doses to about 46.1 µM), for the others: at the top dose activity, negative = toxicity, hits mostly cytotoxic; 360,000 tested, 2% active;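 further: 0% = DMSO wells and -100% = cell-free medium wells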
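In this qHTS, HT-1080 cells depleted of IDH1 are exposed for 48 h at 37 °C to compound titrations. Toxicity is scored from CellTiter-Glo luminescence, with DMSO as full viability and medium alone as none.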
KB-3-1 cytotox: qHTS assay for MDR1-selective chemotherapeutics: Primary screen using the parental adenocarcinoma cell KB-3-1 | KB-3-1 viability, CellTiter-Glo ATP luminescence, 72 h | 400,000 tested, 1.4% active | Potency, µM (top dose mostly 46.1 µM), actives largely listed as cytotoxic | AID 1347075, 2019; further: nearly all actives have a fitted effect of over 60% in size
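Parental KB-3-1 viability, qHTS format: 72 h compound exposure, 37 °C; CellTiter-Glo; media-only wells and DMSO plates as controls; concentration-effect fits on corrected data.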
KB-V1 MDR tox: qHTS assay for MDR1-selective chemotherapeutics: Primary screen using the drug-selected MDR subline cells KB-V1. KB-V1 MDR cells viability, CellTiter-Glo, 72 h. Potency, µM (titrated, usually from 46.1 µM), hits mostly cytotoxic. 400,000 tested, 3.4% active; further: nearly all actives have a fitted effect of over 60% in size
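Cells of the MDR subline KB-V1 are plated, dosed with compound at multiple concentrations, and incubated 72 h at 37 degrees C; CellTiter-Glo is then added and luminescence read after 10 min.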
DT40 TDP1 no CPT: qHTS for Inhibitors of human tyrosyl-DNA phosphodiesterase 1 (TDP1): qHTS in cells in absence of CPT. Potency, µM (highest dose often 46.2 µM), for inactives: at the highest dose activity change, negative = growth inhibition, actives largely listed as inhibitors. 420,000 tested, 15% active. DT40 Tdp1-/- hTDP1 cells, no CPT, ATP luminescence, 48 h; further: nearly all actives have a fitted effect of over 55% in size
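Growth of hTDP1-complemented DT40 Tdp1-knockout cells is measured by ATP luminescence after at least 48 hr compound exposure at 37 °C, with DMSO substituting for the 20 nM CPT used in the parallel screen.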
DT40 TDP1 CPT: qHTS for Inhibitors of human tyrosyl-DNA phosphodiesterase 1 (TDP1): qHTS in cells in presence of CPT; chicken DT40 Tdp1-/-;hTDP1 cells + 20 nM CPT, ATP luminescence, 48 h; Potency, µM (top dose mostly 46.2 µM), for the others: top-dose activity change, negative = growth inhibition, usual class: inhibitors; 420,000 tested, 12% active; AID 686979, 2013; further: nearly all actives have a fitted effect of over 55% in size
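Chicken DT40 Tdp1-/- cells complemented with human TDP1, 400 cells/well, exposed to compounds plus 20 nM camptothecin for at least 48 h at 37 C; viability read as ATP content by CellTiter-Glo luminescence.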
HT1080NT lethal: qHTS for induction of synthetic lethality in tumor cells producing 2HG: qHTS for the HT-1080-NT fibrosarcoma cell line. Potency, µM (series often up to 46.1 µM), without a hit: top-dose activity, negative = less viability, most hits filed as cytotoxic. 360,000 tested, 1.6% active. HT-1080-NT fibrosarcoma viability, CellTiter-Glo ATP luminescence, 48 h;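 further: NT is the 2HG producing partner of a matched IDH1 knockdown line; 0% = DMSO-treated cells and -100% = media-only wells without cells; nearly all actives have a fitted effect of over 55% in size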
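Viability of the 2HG-overproducing fibrosarcoma line after 48 hours of compound exposure at 37 degrees C was determined by luminescence with CellTiter-Glo, and concentration-effect curves were then fitted and categorized.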
* = called active by the depositor; i = inactive; ? = inconclusive; . = not tested or not shown. The call rests on the fitted dose curve; in most records, active means well fitted curve in the direction sought with a large enough effect; inconclusive means small, poorly fitted or top-dose-only effect, or another doubt; inactive means no such curve, though single readings can be large; an effect the other way counts as inactive or inconclusive. Unless noted, on the % scale 0 is the no-effect control and ±100 the full control effect; potency means the concentration at half of the fitted maximal effect.

SMILES | HT1080 IDH1KD tx | KB-3-1 cytotox | KB-V1 MDR tox | DT40 TDP1 no CPT | DT40 TDP1 CPT | HT1080NT lethal
CCCC(=O)N1CCN(c2ccc(NC(=O)c3ccco3)cc2)CC1 | 17% | i | i | 4% | -4% | 25%
Nc1nc(=S)ss1 | 17% | i | i | 7.3µM* | 16µM* | 6%
CC(C)CN1C(=O)c2ccc(NC(=O)c3cccs3)cc2C1=O | ? | i | 13µM* | 18µM* | ? | 3%
CCCn1c(N)c(C(=O)CSc2nc3ccccc3s2)c(=O)[nH]c1=O | ? | ? | ? | 16µM* | 21µM* | -26%
CCC(C)n1c(SCc2ccccc2)nc2ccsc2c1=O (stereo not drawn) | 1% | ? | 10µM* | 21µM* | ? | -4%
Cc1ccc(-n2nc3c(N4CCCC(C(=O)NCc5ccccc5C)C4)nnc(C)c3c2C)cc1 (stereo not drawn) | . | . | . | 15µM* | 15µM* | .
CCOc1ccc(S(=O)(=O)NCc2ccccn2)c(C)c1C | 7% | i | ? | -18% | 23µM* | 2%
CCCCNCC1C(Oc2ccc(Cl)cc2)C(=O)N1c1ccccc1C (stereo not drawn) | 23µM* | i | i | 15µM* | ? | ?
Cn1c(Cc2ccc3c(c2)OCO3)nnc1SCC(=O)N1CCc2ccccc2C1 | -14% | i | 16µM* | -5% | -2% | 0%
CN1CCN(CCNC(=O)c2cnn(-c3ccc(F)cc3)c2C2CCN(C(=O)OC(C)(C)C)CC2)CC1 | . | i | i | ? | ? | .
O=C(NCc1ccc(Cl)cc1)C(=O)Nc1cccc(Br)c1 | . | ? | i | -21% | -26% | .
S=C(c1ccc(N2CCCC2)c(Br)c1)N1CCCCC1 | 2% | i | ? | 23µM* | 21µM* | -9%
Cc1ccc(Cl)cc1NC(=O)C(=O)N1CCCCC1 | -1% | i | i | -12% | -1% | 0%
CCn1c(Cc2ccccc2)nnc1SCC(=O)Nc1ccccc1O | 10% | i | i | -26% | 2% | -8%
CN(Cc1cc(Cl)cc(Cl)c1)CC(C(=O)c1ccccc1)c1ccccc1 (stereo not drawn) | ? | ? | i | 7.3µM* | 6.5µM* | -22%
COc1ccc(/C(C)=N/NC(=O)CNC(=O)c2ccco2)cc1 | 24% | i | i | -3% | -5% | 13%
O=C(c1ccccc1)c1nn(-c2cccc(Cl)c2)ccc1=O | -2% | i | i | -28% | ? | 4%
Clc1cccc[n+]1CCCCCC[n+]1ccccc1Cl | . | i | i | -98% | 35µM* | .
CC1(C)C[C@H](O)[C@]2(CO)CC[C@]3(C)C(=CCC4[C@@]5(C)CC[C@H](O)C(C)(C)C5CC[C@]43C)[C@@H]2C1 (stereo partly drawn) | 1% | i | i | ? | ? | 5%
O=C1C[C@@H]2c3c(cccc3CN1Cc1ccccc1F)C[C@@H](O)[C@H]2O | 9% | i | i | -3% | -1% | 13%
CCn1c(=O)c(C(=O)Nc2nc3ccccc3[nH]2)c(O)c2ccccc21 | 10µM* | 12µM* | 1.2µM* | 2.6µM* | 2.9µM* | 7.3µM*
Cc1cccc(NC(=O)[C@H](NC(=O)[C@@H]2Cc3ccccc3CN2)c2ccccc2)c1 | -6% | i | i | 1% | -23% | 1%
O=C(NC(NC(=S)Nc1ccc(Cl)cc1)C(Cl)(Cl)Cl)c1ccco1 (stereo not drawn) | ? | i | ? | ? | ? | ?
CCN(CC(=O)NCCC1=CCCCC1)S(=O)(=O)c1ccccc1 | -6% | i | ? | ? | -28% | 2%
COc1cccc(-c2cnc3c(NC=O)cc(-c4cccc(C(=O)N(C)C)c4)cn23)c1 | ? | i | 23µM* | ? | ? | -21%
SMILES | HT1080 IDH1KD tx | KB-3-1 cytotox | KB-V1 MDR tox | DT40 TDP1 no CPT | DT40 TDP1 CPT | HT1080NT lethal
COCCn1c(=O)[nH]c2cc(C(=O)N3CCN(c4cccc(C(F)(F)F)c4)CC3)ccc2c1=O | 1% | i | i | 13µM* | 21µM* | -16%
CCOc1cccc2sc(N(CCN(C)C)C(=O)/C=C/c3cccs3)nc12 | ? | i | i | 23µM* | 7.3µM* | ?
Cc1cccc(CNC(=O)CS(=O)(=O)c2cccc3nsnc23)c1 | . | i | i | 9% | 7% | .
CCCCn1c2nc3ccccc3nc2c2c(=O)n(CC(C)C)cnc21 | 11% | i | i | 21% | 1% | 1%
COc1ccccc1N1CCN(C(=O)c2ccncc2)CC1 | 1% | i | i | ? | -9% | 12%
COc1ccc(NC(=O)c2oc3ccccc3c2NC(=O)Cc2cccs2)c(OC)c1 | . | i | i | ? | ? | .
COc1ccc(C(=O)O)cc1S(=O)(=O)Nc1ccc2cn[nH]c2c1 | 14% | i | i | -1% | 1% | 1%
O=C(NNc1ccc(F)cc1F)C1CCC1 | 4.6µM* | i | i | -19% | -5% | ?
Cc1cc(NC(=O)CSc2nnc(-c3c[nH]c4ccccc34)n2-c2ccc(Cl)cc2)no1 | 11µM* | i | i | -25% | ? | -3%
CN(CCO)S(=O)(=O)c1ccc2c(c1)C(=NNC(N)=O)c1cc(S(=O)(=O)N(C)CCO)ccc1-2 | 6% | i | i | 10% | 2% | 0%
CC1(C)CC(=O)C=C(C(=O)N2CCCC(C(=O)c3cccc(Cl)c3)C2)O1 (stereo not drawn) | 4% | i | ? | ? | ? | 6%
CC(=O)Nc1cc(-c2cccc(NS(C)(=O)=O)c2)cn2c(-c3ccc(F)c(Cl)c3)cnc12 | ? | i | ? | 23µM* | ? | ?
CC(C)C1Oc2ccccc2N(CC(=O)NCCCN2C(C)CCCC2C)C1=O (stereo not drawn) | 16% | i | i | 12% | 13% | -1%
CC(C)=NOc1nc(N(C)C)nc(N(C)C)n1 | 2% | i | i | -8% | 1% | 6%
